Legend:
Experiment in all cases: PBM binding z-score (relative to random genomic background probes); higher = stronger binding; sequences stand for … in GC…GCGATTGACAGCGTAGAATGAAGG
[1] = test system: FXR:RXRa (NR concentration 270 nM, RXRa partner concentration 90 nM)
Summary of the method: (§1)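 Scanned fluorescence from custom Agilent 4×180K protein-binding microarrays was regression-normalized. Binding z-scores use random background probes as reference. Ligand-free nuclear receptor dimers were incubated on the arrays for 1 h and detected with antibodies against each partner (one per run).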

[2] = test system: LXRa:RXRa (NR concentration 270 nM, RXRa partner concentration 90 nM)
Summary of the method: as §1

[3] = test system: LXRa homodimer (NR concentration 270 nM)
Summary of the method: as §1

[4] = test system: LXRb:RXRa (NR concentration 270 nM, RXRa partner concentration 90 nM)
Summary of the method: as §1

[5] = test system: LXRb homodimer (NR concentration 270 nM)
Summary of the method: as §1

[6] = test system: PPARa:RXRa (NR concentration 270 nM, RXRa partner concentration 90 nM)
Summary of the method: as §1

[7] = test system: PPARg:RXRa (NR concentration 180 nM, RXRa partner concentration 90 nM)
Summary of the method: as §1

[8] = test system: PPARg:RXRa 270nM:90nM, anti-RXR (NR concentration 270 nM, RXRa partner concentration 90 nM)
Summary of the method: as §1

[9] = test system: PPARg:RXRa 30nM:10nM, anti-RXR (NR concentration 30 nM, RXRa partner concentration 10 nM)
Summary of the method: as §1

[10] = test system: PPARg:RXRa 90nM:30nM, anti-RXR (NR concentration 90 nM, RXRa partner concentration 30 nM)
Summary of the method: as §1

Sequence | PBM binding z-score [1] | PBM binding z-score [2] | PBM binding z-score [3] | PBM binding z-score [4] | PBM binding z-score [5] | PBM binding z-score [6] | PBM binding z-score [7] | PBM binding z-score [8] | PBM binding z-score [9] | PBM binding z-score [10]
CCAAGTAGGTTATGGGGCATTCAGGCAACGGTGA | 0.142 | 0.353 | -0.344 | 0.363 | -0.655 | 2.93 | 5.23 | 5.69 | 4.33 | 5.84
GGAACGAGGGTAAGTTGATAGCAGAGTTTGATGG | -0.0165 | -0.0993 | -0.232 | -0.276 | -0.358 | 0.189 | 0.422 | 0.00426 | -0.0948 | -0.0902
ATCGAAAGGTCTAGGTGAGTATAGAGAAAGGGAA | 0.504 | 0.836 | 0.254 | 0.163 | 0.443 | 0.539 | 0.509 | 0.366 | 0.34 | 0.331
CCTAACGGGTCACGAGGTTATAGCACGACGAGCG | 6.1 | 4.05 | 0.263 | 3.54 | -0.146 | 5.76 | 6.41 | 5.88 | 2.76 | 4.48
TCGAGTAGGTTAGGGGGATTCAGAATGGCGTCGA | 0.594 | 0.704 | 0.047 | 2.05 | 5.63 | 1.63 | 1.42 | 3.21 | 2.01 | 2.69
GCTGCTAGGTCAGGTTGGTCAGTTAACGGGTACG | 1.25 | 0.792 | 0.267 | 0.719 | 0.0842 | 1.6 | 0.425 | 0.836 | -0.54 | -0.0172
GCTCGGAGGAGAAGGTCAGAGCTTTGTCCGTAGA | 0.655 | 0.736 | -0.584 | 0.516 | -1.44 | 1.79 | -0.0558 | 0.967 | -0.721 | 0.353
CCGAGTAGGTAATGGGGCATTCAGGCAACGGTGA | -0.324 | -0.287 | -0.342 | -0.153 | -0.666 | 1.73 | 3.13 | 4.63 | 2.99 | 4.57
CGAACTAGGTCAAGGAGAGTGAATCTCCGCACGC | 2.98 | 1.99 | -0.412 | 1.17 | -0.521 | 4.25 | 7.01 | 6.29 | 3.34 | 5.99
CCTTACGGGTCACTGACAGGTTTTAGCATTTGGA | 5.38 | 3.52 | -0.116 | 3.31 | 0.045 | 5.09 | 4.18 | 4.36 | 1.27 | 3.04
CAAACTTGGTCAAAGGTCAAAGTCGAGCCAACCA | 6.18 | 6.18 | 4.48 | 5.67 | 2.36 | 6.84 | 11.5 | 10 | 10.4 | 11.2
ATCTCTAGGTAATAAGTTCAGTGAAAGAGAGGAC | 0.945 | 1.09 | 0.832 | 0.701 | 1.15 | 1.51 | 1.69 | 2.39 | 1.36 | 2.07
GCGACTGGGGCACAGCAGGTTACCATAAGGTTGG | 0.178 | 0.265 | -0.715 | -0.0951 | -1.1 | 0.996 | 1.75 | 1.45 | -0.344 | 0.859
AGAATGAGGTTAGACGTAGATCAGGGAAGAAAGT | 0.755 | 0.774 | 0.0351 | 0.67 | -0.107 | 2.02 | 0.989 | 1.22 | 0.406 | 0.527
TCATATAGGTAAAAGGTGAAGGTCGGTGTGGTAA | 1.92 | 1.85 | 0.375 | 2.08 | 0.359 | 5.23 | 9.08 | 8.43 | 8.12 | 8.44
GATAGAGGGTCAAGGCCAGAGTACGCGTATTGAT | 5.49 | 3.11 | -0.2 | 2.76 | -0.344 | 4.99 | 4.72 | 4.24 | 1.61 | 4.04
GCTGGTTGGTCAGTAAAAGGTCACACACCGGTCG | 3.32 | 4.46 | 4.47 | 4.09 | 1.04 | 4.38 | 2.91 | 4.89 | 2.71 | 4.59
CGTCCAATGTCATAGGAGGTCAGTGAAGACAGAT | 3.22 | 4.74 | 1.21 | 2.36 | 0.0659 | 2.66 | 0.938 | 0.958 | 0.0922 | 0.565
GTACCAAGGTGAATAGTTCGTTGATGAGTAGGCG | 0.539 | 0.334 | -0.116 | 0.214 | -0.29 | 1.24 | 0.857 | 1.06 | -0.033 | 0.842
GCATACAGGTAATACAAGGTGAAAGTCCGATTGT | 0.599 | 2.17 | 0.595 | 0.711 | -0.363 | 1.3 | 0.859 | 0.843 | 0.676 | 0.712
TAGCCTAGGTCATTCAGGGCCCAGTATAGAAAGC | 4.66 | 3.59 | 0.608 | 2.37 | 0.858 | 3.62 | 1.96 | 2.34 | 0.126 | 1.56
CCTAGGTGGTCAAGGTCACACACGCTATAGGTAC | 4.58 | 3.67 | 1.51 | 3.57 | 0.536 | 4.35 | 3.72 | 3.83 | 1.19 | 2.85
CATACAGGGTCAGCTAAGCCAGAGTAGGGACGGC | 4.23 | 2.89 | 0.0357 | 2.17 | 0.175 | 4.39 | 3.57 | 2.87 | 0.539 | 1.9
TCGAGTAGGTTAGTCGAGGCATTCAGCCAACATA | 0.165 | -0.288 | -0.432 | -0.531 | -1.3 | 0.172 | -0.115 | 0.522 | 0.735 | 0.72
TCATCTAGGTAATACAGGTGAAAGTCGGCATCTA | 0.88 | 0.831 | 0.409 | 0.796 | 0.445 | 2.05 | 1.29 | 2.5 | 3.85 | 3.22

Sequence | PBM binding z-score [1] | PBM binding z-score [2] | PBM binding z-score [3] | PBM binding z-score [4] | PBM binding z-score [5] | PBM binding z-score [6] | PBM binding z-score [7] | PBM binding z-score [8] | PBM binding z-score [9] | PBM binding z-score [10]
TGAATGAGGTTAGAGATCAGGGAACGTGGCGTCG | 0.893 | 0.556 | -0.223 | 0.296 | 0.27 | 2.47 | 2.82 | 4.06 | 2.73 | 4.07
ACAGACAGGTGATGAAGGTAACGCAGGCTATCAT | -0.062 | -0.206 | -0.481 | -0.283 | -0.516 | -0.00302 | 0.871 | 0.114 | -0.0221 | 0.00481
TCTGCTAGGTCAACGATGGTGAGCTAATCTGCTA | 2.96 | 1.8 | -0.337 | 1.15 | -0.262 | 2.95 | 2.17 | 3.07 | 1.74 | 2.39
CATACAGGATCAGCTAGGCCAGAGTAGGGACGGC | -0.21 | -0.464 | 0.0266 | -0.7 | -0.0365 | -0.466 | 0.558 | -0.422 | -0.274 | -0.505
CCTTCCGGGTCAAGGTTATAGCACGGGTGGTACG | 5.06 | 3.34 | 0.142 | 2.85 | 0.13 | 4.95 | 5.1 | 5.24 | 2.15 | 4.32
CCTTACGGGTCACGAGCTTATAGCACGACGAGCG | 6.56 | 4.18 | -0.258 | 3.49 | -0.00639 | 5.9 | 6.33 | 6.04 | 2.64 | 4.89
ATCTCTAGGTAACAAGTTCAGTCAAAGAGAGGAC | 0.865 | 0.77 | 0.75 | 0.867 | 0.743 | 1.5 | 1.4 | 2.12 | 1.16 | 1.85
CCGAGTAGGTTATGGGGCATTCTGGCAACGGTGA | 0.393 | 0.413 | -0.113 | 0.625 | -0.33 | 2.14 | 3.38 | 4.15 | 2.03 | 3.6
ACTCAAAGTTCATCTAGGTAACGTAAGATATGCT | 6.73 | 6.05 | 5.36 | 4.18 | 2.43 | 4.79 | 3.49 | 3.98 | 1.56 | 2.74
GCGACTGGGGCAAAGCAGGTTACCATTAGGTTGG | 0.209 | -0.0636 | -0.502 | 0.31 | -0.906 | 1.4 | 1.11 | 1.39 | -0.263 | 0.675
TCTTGTAGATAAAAGGTTAAGAAAGCCGAAGCCT | 1.26 | 1.93 | -0.0435 | 1.85 | 0.124 | 3.26 | 3.62 | 5.64 | 4.77 | 5.98
AATACAGGGTCATCGTAGGCCAGAGTTCGCACAG | 7.34 | 6.57 | 3.73 | 4.63 | 1.44 | 5.93 | 7.18 | 6.46 | 2.9 | 5.18
ACAGACAGGTGAGTGCAGGTAACTCAGCTGGACG | 0.0345 | -0.289 | -0.365 | -0.549 | -1.06 | -0.0295 | 0.62 | -0.199 | -0.134 | -0.571
CCGACAGGGGCAGAAAGGTTACCATACCATCCGG | 0.56 | 0.716 | -0.132 | 1.04 | -0.954 | 1.95 | 1.47 | 1.96 | 0.381 | 1.32
ACAGACAGGTGAGTGAAGGTACCTCAGCTGGACG | -0.587 | -0.527 | -0.687 | -0.78 | -0.777 | -0.49 | 0.476 | -0.227 | -0.761 | -0.682
AGAATGAGCTTACCAAAGATCAGGGAAACGCTTG | -0.649 | -0.433 | -0.203 | -0.523 | -0.394 | -0.401 | 0.53 | 0.206 | 0.32 | -0.0483
CTCGAAAGGTGGGTTGAGGTGAGTATACGGATAA | 0.825 | 0.397 | 0.00532 | 1.1 | 0.353 | 1.22 | 0.158 | 0.31 | -0.0559 | -0.00652
CCGACTGGGGCAAGGTTACCATCACGCACAGCCA | 0.162 | 0.447 | -0.106 | 0.674 | -1.14 | 1.79 | 2.72 | 3.61 | 0.851 | 2.78
ATCTCTAGGTAACAAGTTCAATGAAAGAGAGGAC | 1.38 | 1.5 | 1.01 | 1.42 | 1.28 | 2.44 | 2.44 | 2.87 | 1.22 | 2.61
CCTTACGGATCACTCCAGGTTATAGCATCGGAGT | 0.957 | 3.48 | 1.36 | 0.889 | 0.62 | 0.155 | 0.486 | -0.0175 | -0.194 | -0.283
TCTATTAGTTGATTAGGGCAACCGTAACAGCGGA | 0.375 | 0.299 | 0.215 | 0.508 | 0.657 | 1.05 | 0.178 | 2.01 | 3.91 | 2.77
TACCCTAGGTCATGCGGGCCAGTATAGTGTCGGC | 4.4 | 6.5 | 8.1 | 3.42 | 2.52 | 3.62 | 3.01 | 2.92 | 0.448 | 1.71
TCTAGCGGGCCAGAGGGTCACTCAAGAGGTACGG | 0.839 | 0.883 | -0.748 | 1.08 | -1.43 | 2.37 | 1.3 | 2.42 | 1.68 | 2.48
TGAATGAGGTTAAAGATCATGGAACGTGGCGTCG | 3.15 | 2.8 | -0.213 | 1.93 | -0.192 | 4.81 | 6.66 | 6.58 | 4.73 | 6.88
